± gives the standard deviation.
system: Streptococcus suis P1/7; assay: percent growth relative to DMSO control; higher = less growth inhibition; conditions: 10 µM; incubation time 18 h
Experimental: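 CLSI broth microdilution: 5x10^4 CFU of Streptococcus suis (strain P1/7 or HE06) incubated with 10 µM Pathogen Box compound in cation-adjusted Mueller Hinton broth, 37 °C, 5% CO2, 18 h. Growth read as OD600 and expressed as percent of the DMSO-treated control (100%); mean ± SD of three independent experiments.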

| Compound | percent growth [%] |
| --- | --- |
| COc1ccc(C(=N)N)cc1-c1cn(-c2ccc(C(=N)N)cc2)nn1 | 75.7 ± 2.9 |
| Cc1cc(C)n2nc(C(=O)Nc3cc(C(F)(F)F)ccc3N3CCOCC3)nc2n1 | 81.4 ± 16 |
| O=C(NCc1ccco1)N1CCN(Cc2ccc(Cl)s2)CC1 | 91.1 ± 21 |
| CCOC(=O)c1noc(N)c1-c1ccccc1 | 113 ± 32 |
| O=C(Nc1cnc2ccccc2c1)c1cccc(-n2cnnn2)c1 | 106 ± 28 |
| Clc1ccc(Cl)c(CO[C@H]2CCCC[C@@H]2n2ccnc2)c1 | 20.8 ± 36 |
| COc1ccc(C2=NN(C3CCCCCC3)C(=O)C2(C)C)cc1OCCCCOc1ccc(-c2nn[nH]n2)cc1 | 16.3 ± 27 |
| CNc1snc(C)c1C(=O)NCCOc1ccc(OC)cc1 | 115 ± 71 |
| Nc1ncc(-c2cn[nH]c2)cc1-c1nc2cc(Cl)cnc2[nH]1 | 74 ± 15 |
| CC(C)(C)c1cc(C(=O)Nc2cccnc2)cc(C(=O)Nc2cccnc2)c1 | 143 ± 90 |
| Cc1cc(OCC(=O)NCc2ccccc2)c2cc(Br)ccc2n1 | 176 ± 160 |
| CCN(CC)CCCCCCNc1cc(OC)cc2c(C)ccnc12 | 83.2 ± 15 |
| Cc1cc(NC(=O)c2ccc(Oc3ccc(Cl)cc3O)o2)no1 | 124 ± 65 |
| Cc1cc(OCC(=O)Nc2ccc(C(C)C)cc2)n(C)c(=O)c1C#N | 79 ± 12 |
| CC(C)C(C(=O)Nc1ccc(S(=O)(=O)N(C)C)cc1)c1ccc(Cl)cc1 (stereo not given) | 86 ± 22 |
| CC(Oc1ccccc1)C(=O)Nc1nc(-c2ccccn2)cs1 (stereo not given) | 2.35 ± 2.4 |
| COc1ccc(CN2CCOc3ccc(C(C)(O)CN(C)C)cc3C2)cc1C (stereo not given) | 101 ± 27 |
| N#Cc1nc(-c2ccccc2)oc1S(=O)(=O)c1ccc(Cl)cc1 | 85.2 ± 19 |
| COC(=O)c1c(NC(=O)c2c(F)c(F)c(F)c(F)c2F)sc2c1CCCCC2 | 85.2 ± 3 |
| COc1ccc2nc(C)cc(OCC(=O)Nc3ccccc3OC)c2c1 | 67.6 ± 16 |

| Compound | percent growth [%] |
| --- | --- |
| Cc1ccc(NC(=O)CC2COc3ccccc3O2)cc1Cl (stereo not given) | 95.7 ± 33 |
| CC(=O)Nc1ccc(-c2noc(CC3CCCN(Cc4cccc(F)c4C)C3)n2)cc1 (stereo not given) | 108 ± 44 |
| O=C(c1ccco1)N(CCCn1ccnc1)c1nc2c(Cl)cccc2s1 | 34.1 ± 59 |
| CNc1nnc(Sc2cnn(-c3ccccc3)c(=O)c2Cl)s1 | 110 ± 52 |
| Cc1ncc(-c2ccnc(Nc3ccc(S(C)(=O)=O)cc3)n2)n1C(C)C | 150 ± 100 |
| CNC(=O)C1Cc2ccccc2N1C(=O)Cc1ccc(F)cc1 (stereo not given) | 94.5 ± 32 |
| O=C([C@@H](c1ccc(Cl)cc1)c1cccnc1)N1CCN(c2ccc(C(F)(F)F)cc2)CC1 | 75.6 ± 12 |
| COc1cc(OC)cc(C(=O)NCC2Cc3cc(Cl)cc(-c4ccncc4)c3O2)c1 (stereo not given) | 65.4 ± 25 |
| COCC(C)NC(=O)CSc1ncnc2sc(-c3ccccc3)cc12 (stereo not given) | 84.8 ± 13 |
| COc1ccc(-c2cnc3ccc(N4CCCC4)nn23)cc1OC | 77.7 ± 7.5 |
| O=C(Nc1ccc2c(c1)B(O)OC2)c1ccccc1C(F)(F)F | 88 ± 14 |
| Cc1cccc(NC(=O)c2cc(S(=O)(=O)N(C)c3ccc(F)cc3)ccc2Cl)n1 | 112 ± 33 |
| CS(=O)(=O)N1CCC(Cn2nc(Cc3cccc4ccccc34)c3c(N)ncnc32)CC1 | 65.7 ± 20 |
| Cc1cc(Nc2ccncc2)n2nc(C)c(-c3ccccc3Cl)c2n1 | 105 ± 37 |
| CC(C)C(NC(=O)Cc1cccc2ccccc12)C(=O)Nc1cccc(C#N)c1 (stereo not given) | 158 ± 100 |
| CC1CS(=O)(=O)CCN1/N=C/c1ccc([N+](=O)[O-])o1 (stereo not given) | 85.1 ± 16 |
| CC(C)(C)C1CCC(CC2=C(O)C(=O)c3ccccc3C2=O)CC1 (stereo not given) | 36.3 ± 11 |
| O=C(Nc1cccc(Cl)c1)c1cnc(N2CCN(c3ccncc3)CC2)c(Cl)c1 | 20.4 ± 12 |
| Clc1ccc(CN2CCN(C3=NCCN3)CC2)cc1Cl | 72.2 ± 28 |
| O=C(c1cc2ccccc2o1)N1CCN(Cc2ccc3c(c2)OCO3)CC1 | 102 ± 20 |
